Source: PubChem BioAssay (National Center for Advancing Translational Sciences (NCATS))
Pf growth 48h = Primary qHTS for delayed death inhibitors of the malarial parasite plastid, 48 hour incubation. AID 504832, 2011. Potency, µM (highest dose often 28.7 µM), without a hit: at the top dose activity change, negative = inhibition, actives largely listed as inhibitors. P. falciparum luciferase growth in erythrocytes, 48 h. 310,000 compounds, 5.9% hits; also: potency is read from the fitted curve at half-maximal effect; % is scaled to controls: 0 for no effect and ±100 for the full control effect
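A one-generation exposure of luciferase-tagged malaria parasites in RPMI 1640/Albumax erythrocyte culture, 37 C and 5% CO2. Inhibition is inferred from decreased luminescence after adding detection reagent.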
NS1 inh = qHTS Assay for Inhibitors of Influenza NS1 Protein Function; Potency, µM (doses to about 46.1 µM), for inactives: at the top dose activity, positive = more growth; 270,000 compounds, 0.4% hits; calls by dose curve; also: potency is read from the fitted curve at half-maximal effect; actives are rising curves; nearly all actives have a fitted effect of over 50% in size
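In this qHTS, NS1 from influenza A is expressed in budding yeast, where it slows growth. Cells are switched from glucose to 2% galactose medium (pH 6.0, -URA), treated with compound, and growth recovery is read at OD600.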
Pf growth 96h = Primary qHTS for delayed death inhibitors of the malarial parasite plastid, 96 hour incubation. Potency, µM (doses to about 28.7 µM), for the others: at the highest dose activity change, negative = inhibition, usual class: inhibitors. 320,000 compounds, 6.9% hits. P. falciparum luciferase reporter growth, 96 h; also: potency is read from the fitted curve at half-maximal effect; % is scaled to controls: 0 for no effect and ±100 for the full control effect
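Luminescence readout: decreased luciferase signal marks inhibited growth of reporter-expressing P. falciparum in infected red cells (2% hematocrit, 0.05% parasitemia final), exposed to compound two generations (96 h, 37 C, 5% CO2).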
Shiga inhibitor = A qHTS for Small Molecule Inhibitors of Shiga Toxin | Vero cells, Shiga toxin protein synthesis inhibition reporter | 290,000 compounds, 9.2% hits | inhibition, % at 38.7 µM; in the data active = inhibition mostly above about 28%, no sharp cut-off; inactive = mostly below about 43%; also: 0% is about no effect
CHX counter = Cycloheximide Counterscreen for Small Molecule Inhibitors of Shiga Toxin | cell reporter, cycloheximide protein synthesis inhibition counterscreen | 300,000 compounds, 12% hits | max response, % | AID 2314, 2010; in the data active = max response mostly above about 13%, no sharp cut-off; inactive = mostly below about 14%; also: read at 38.3 µM for the half of the compounds with a filed dose; 0% is about no effect
Numbers without * were called inactive; i = inactive; ? = inconclusive; nt = not tested or not shown; + = active, no number; [ ] = another dose, or the depositor's remark. Rows were chosen to be rich in hits. Some 21% of all compounds tested hit in one or more screens of this group. Unless noted, calls follow the shape of the dose curve; as a rule, active = well fitted inhibition curve with a large enough effect; inconclusive = small, poorly fitted or top-dose-only effect, or another doubt; inactive = no such curve, though single readings can be large or run the other way.

SMILES | Pf growth 48h | NS1 inh | Pf growth 96h | Shiga inhibitor | CHX counter
Nn1c(Nc2ccccc2)nc2ccccc21 | 163% | -17% | 53% | 58* | 36*
O=C(COC(=O)c1ccc(Cl)nc1)NNC(=O)c1ccc(Cl)cc1 | -3% | nt | 28% | nt | nt
Fc1ccc(-c2csc3ncnc(N4CCc5ccccc5C4)c23)cc1 | ? | -23% | ? | -5 | 5
COc1cc2c(cc1OC)C1O[C@](c3ccsc3)(C2)Oc2cc(C)n(Cc3ccccc3)c(=O)c21 | ? | 18% | ? | i | -2
NC(=O)C(Cc1ccccc1)NS(=O)(=O)c1ccc(N2CCCC2=O)cc1 (stereo not given) | -4% | -3% | 9.3µM* | -2 | -4
COc1ccc(OC)c(-n2nnnc2SCC(=O)Nc2ccc3c(c2)OCCO3)c1 | 31% | 0% | 10µM* | -1 | -1
Cc1cccc(C(=O)c2c[nH]cc2-c2ccccc2)c1 | 8% | -17% | 40% | 13 | 5
CCCCCC/C=C1\CC(C(=O)OCC)Oc2ccccc21 (stereo not given) (tested in a mixture with another compound) | nt | nt | nt | i | 3
COc1ccc(-c2noc(=O)n2CC(=O)N2CCC(Cc3ccccc3)CC2)cc1 | ? | -4% | 14% | 2 | -1
CCN(CC)C(=O)C(=O)N/N=C/c1ccc(F)cc1 | 28% | 0% | 4% | 0 | -1
CN1CCc2c(sc3c2C(=O)NC(c2cccs2)N3)C1 (stereo not given) | 66% | -57% | 36% | 35* | 34*
COc1ccc(NC(=O)COc2ccc(/C=C/c3cccc[n+]3C)cc2OC)cc1 | 0.93µM* | -5% | 5% | -4 | -5
NC(=O)c1ccsc1NC(=O)c1nc(-c2ccccc2)n(-c2ccccc2)n1 | 7.4µM* | ? | 7.4µM* | 23 | 10
COc1ccc(C2Sc3nncn3N2Cc2ccc(C#N)cc2)cc1 (stereo not given) | -9% | 2% | 13µM* | -2 | -6
O=C(Nc1ccccn1)c1nc(-c2ccccc2)n(-c2ccccc2)n1 | 1% | 6% | ? | 13 | 12
CNC(=S)N/N=C(\C)c1cccc(C(F)(F)F)c1 | 0% | -22% | ? | -7 | -3
COc1ccc(C)cc1NC(=O)C(NCC(O)c1ccccc1)c1ccccc1 (stereo not given) | ? | 2% | 10µM* | -6 | 5
CC1Oc2ccccc2C=C1/C=N/NC(=O)c1ccccc1O (stereo not given) | 3.7µM* | -8% | ? | + | 43*
O=C(COC(=O)CCC(=O)c1cccs1)NCc1ccccc1 | 8% | nt | 41% | -6 | -1
COc1ccc(OC)c(-n2nnnc2SCC(=O)Nc2ccc(C(=O)N3CCCCC3)cc2)c1 | ? | 1% | 12µM* | 25 | -2
Cc1snc2sc(C(=O)c3ccc(F)cc3)c(N)c12 | 9% | -5% | 94% | 77* | 26*
COc1cc(/C=C/c2cc[n+](C)cc2)ccc1OCC(=O)Nc1ccc(Cl)c(Cl)c1 | ? | -6% | -20% | 28 | 4
COc1ccc(NC(=O)COc2ccc(/C=N/n3c(C)nnc3C)cc2OC)cc1 | nt | -17% | 12µM* | 25 | 20
Cc1csc(SCC(=O)Nc2nccs2)n1 | -2% | nt | -2% | nt | nt
C=CCn1c(=O)/c(=C/c2cc(OC)c(OC)c(OC)c2)s/c1=C(/C#N)c1nc2ccccc2n1C | 5.2µM* | 12% | 80% | -8 | -8
SMILES | Pf growth 48h | NS1 inh | Pf growth 96h | Shiga inhibitor | CHX counter
Cc1ccc(NC2CCCN(C(=O)CSc3ccccn3)C2)cc1C (stereo not given) | -7% | 2% | -18% | -11 | 1
O=C(ONC1=NCCCCC1)c1ccc([N+](=O)[O-])cc1 | ? | -31% | -11% | -6 | -2
Cc1nc2ccc(NS(=O)(=O)c3ccccc3Cl)cc2s1 | -9% | nt | -15% | nt | nt
CCN(CC(O)CON=C1c2ccccc2-c2ccccc21)S(=O)(=O)c1ccc(C)cc1 (stereo not given) | ? | -32% | 2.3µM* | -8 | -1
CCc1cc(=O)oc2c(CNCc3c(F)cccc3Cl)c(O)ccc12 | 9.3µM* | 3% | ? | 11 | -3
CC(=O)Nc1ccc(S(=O)(=O)N(C)c2ccc(OCC(=O)OCC(=O)Nc3ccc(OC(F)F)cc3)cc2)cc1 | -5% | 8% | -18% | -3 | -2
Cc1cc(C)nc(/N=C(\N)N(Cc2ccccc2)Cc2ccccc2)n1 | ? | -6% | 10µM* | -2 | -5
COc1cc(-c2ccc3c(=O)c4ccccc4n(C)c3c2)cc(OC)c1OC | ? | -59% | 4.7µM* | 16 | 11*
CS(=O)(=O)N1CCC(C(=O)Nc2cccc(C(F)(F)F)c2)CC1 | 10% | 2% | nt | -8 | -1
COCCN(C(=O)COC(=O)CSc1ccccc1)c1c(N)n(Cc2ccccc2)c(=O)[nH]c1=O | -11% | nt | 32% | nt | nt
COc1ccc([C@]23Cc4c(ccc5ccccc45)C(O2)C2=C(CCCC2=O)O3)cc1 | 18%[5.75 µM] | ? | ? | i | 6
O=C(O)CCC(=O)N1CN2CN(C(=O)CCC(=O)O)CC([N+](=O)[O-])(C2)C1 | 11% | 2% | 38% | -4 | -4
Cn1c2ccccc2c(=O)c2ccc(-c3ccc4c(c3)OCO4)cc21 | 56% | -4% | 9.3µM* | 46* | 31*
COc1cc([C@@H]2c3cc4c(cc3[C@@H](NC3CCN(Cc5ccccc5)CC3)[C@H]3COC(=O)[C@H]23)OCO4)cc(OC)c1O | 0.74µM* | -13% | 0.17µM* | 9 | -4
CC(CCc1ccccc1)NC(=O)C1CCCN(C(=O)c2cc3sccc3n2C)C1 (stereo not given) | nt | -11% | -6% | -9 | -6
COc1cc([C@@H]2c3cc4c(cc3[C@@H](O)[C@@H](CO)[C@@H]2CO)OCO4)cc(OC)c1O[Si](C)(C)C(C)(C)C | 9.3µM* | 1% | ? | -16 | -9
CN(CC(O)CON=C1c2ccccc2-c2ccccc21)S(=O)(=O)c1ccc(Br)cc1 (stereo not given) | 6.6µM* | 20% | ? | -18 | -1
Cn1c(C(=O)Nc2ccccc2)cc2sccc21 | 84% | -109% | 19% | 50 | 26*
COC(=O)c1ccc(Nc2cc(C)nc(-c3ccccc3O)n2)cc1 | ? | -2% | 4% | -6 | -2
Cc1csc(SCC(=O)Nc2sccc2C(N)=O)n1 | 294% | nt | 270% | 68* | 36*
COC(=O)N1C(=O)[C@@](c2ccc(OC)cc2)(C(C)C)N1C(=O)OC | -9% | -39% | 2% | 19* | 16*
